Among the data in PubChem BioAssay (NCI) are growth values, retold here.

Holding throughout (experiment): NCI-60 one-dose screen, 48 h (100 = growth as untreated, 0 = no growth, -100 = all killed)
In experiment [1] the test system is SR leukemia. The settings on record: 10 µM unless noted.
Experiment [2] has as its system RPMI-8226 leukemia. Conditions: 10 µM unless noted.
Experiment [3] relates to OVCAR-8 ovarian. Conditions: 10 µM unless noted.
Experiment [4] concerns OVCAR-5 ovarian. The settings on record: 10 µM unless noted.
Experiment [5] concerns OVCAR-4 ovarian. Conditions: 10 µM.
For experiment [6], the system named is SK-OV-3 ovarian. The settings on record: 10 µM unless noted.
The subject of experiment [7] is IGROV1 ovarian. The settings on record: 10 µM unless noted.
For experiment [8], the system named is OVCAR-3 ovarian. The settings on record: 10 µM unless noted.
Experiment [9] has as its system NCI/ADR-RES ovarian. The settings on record: 10 µM unless noted.
For experiment [10], the system named is T-47D breast. Conditions: 10 µM unless noted.
Experiment [11] deals with BT-549 breast. The settings on record: 10 µM unless noted.
For experiment [12], the system named is MDA-MB-435 melanoma. The settings on record: 10 µM unless noted.
For experiment [13], the system named is SW-620 colon. The settings on record: 10 µM unless noted.
The test system of experiment [14] is MCF7 breast. The settings on record: 10 µM unless noted.
Experiment [15] deals with HCT-116 colon. Conditions: 10 µM unless noted.
Experiment [16] deals with HCC-2998 colon. Conditions: 10 µM unless noted.
In experiment [17] the test system is KM12 colon. The settings on record: 10 µM unless noted.
In experiment [18] the test system is HS 578T breast. Conditions: 10 µM unless noted.

Compounds without any hit were thinned out: in the full panel of roughly 83,000, 20% have a hit.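 Results are percent growth after 48 hours of single-concentration exposure. 100 means growth as in untreated cells, lower positive values show inhibition; negative values down to -100 show cell death.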 Unmarked numbers belong to inactive results. Calls of active or inactive are those of the source. The calls were made as follows: active = growth percent below 10; inactive = the rest.

As to `CCCCCN(CCCCC)CCCCCCCCN1CCCc2ccccc21`, the growth in experiment [1] is 21.5%; in experiment [2], 84.1%; in experiment [3], 89.1%; in experiment [4], 107%; in experiment [5] it was 95.9%; in [6] it was 106%. For the same compound, the growth in [7] was 76.4%; in experiment [8], 72.1%; in experiment [9] it was 92.2%; in [10], 108%; in experiment [11], 88.6%; in experiment [12], 87.9%. Moreover, the growth was 82.8% in experiment [13]; 101% in experiment [14]; 64.8% in experiment [15]; 74.8% in experiment [16]; 73.4% in [17].
Regarding `O=C1COCCN1c1ccc(NCc2cn(Cc3ccccc3)c3ccccc23)cc1`, the growth in [1] is 58.3%; in [2] it was 86.8%; in experiment [3], 93.7%; in experiment [4], -23.8% (active); in experiment [5], 62.6%; in experiment [6], 34.3%. Also, the growth in experiment [7] is 15.5%; in experiment [8], 80.9%; in [18], 89.4%; in experiment [10] it was 44.9%; in [12], 97.9%; in experiment [13], 84.9%. Besides, the results for the growth in experiment [14], in experiment [15] and in [16] were 63.9%, 62.9% and 105%, respectively.
As for `O=C(O)c1cn(C2CC2)c2cc(N3CCN(Cc4c(O)ccc5ccccc45)CC3)c(F)cc2c1=O`, the growth in experiment [1] was 1.76% (active); in [2] it was 73.5%; in experiment [3] it was 16.8%; in experiment [4] it was 40.8%; in experiment [5] it was 18.2%; in [6] it was 48.4%. The growth in experiment [7] was 32.1%; in [8], -44.1% (active); in experiment [18], -6.63% (active); in [10] it was 29.5%; in experiment [12], 24.3%; in experiment [13] it was 28.2%. Moreover, the growth in experiment [14] is 16.3%; in experiment [15], 12.7%; in [16] it was 32.1%; in experiment [17], 37.5%.
In the case of `N#CC1C(=O)NC(c2ccccc2[N+](=O)[O-])c2sc3c(F)cccc3c21` (stereo not drawn), the growth in experiment [1] was 67.9%; in experiment [2], 41.3%; in [3] it was 75%; in experiment [4], -15.1% (active); in [5], -0.483% (active); in experiment [6], 72.8%. The growth in experiment [7] is 0.306% (active); in experiment [8], -14.5% (active); in experiment [9], 68.5%; in experiment [10], 2.51% (active); in experiment [11], 89.2%; in experiment [12], 102%. In addition, the growth in experiment [13] is 21.9%; in [14], 23.4%; in experiment [15] it was 11%; in [16], 93.8%; in experiment [17], 91.4%.
On to `Cc1cc[n+](CCCCCCCCCC[n+]2ccc(C)cc2)cc1`, for which the growth in [1] was 98.9%; in experiment [2], 102%; in experiment [3], 99%; in experiment [4], 97.9%; in experiment [5] it was 99.4%; in experiment [6], 97.8%. Also, the growth in experiment [7] was 112%; in experiment [8], 99.4%; in experiment [18] it was 102%; in [9], 94.3%; in experiment [11], 101%; in experiment [12], 102%. Also, the growth in [13] was 103%; in experiment [14] it was 93.6%; in experiment [15] it was 96.4%; in [16], 92.8%.
In the case of `O=C(CCNCc1ccccc1)c1ccccc1`, the growth in [1] was 109%; in [2], 105%; in experiment [3], 112%; in [4], 103%; in [5] it was 119%; in [6], 109%. For the same compound, the growth in [7] was 114%; in experiment [8], 102%; in experiment [18] it was 110%; in [10], 104%; in experiment [12] it was 109%; in experiment [13], 109%. The growth was 102% in experiment [14], 106% in [15], 107% in [16] and 96.7% in [17].
Turning to `O=C1Cc2c(sc3c(F)cccc23)C(c2ccccc2[N+](=O)[O-])N1` (stereo not drawn), the growth was 99.4% in experiment [1]; 95.4% in experiment [2]; 107% in [3]; 108% in experiment [4]; 93% in experiment [5]; 93.1% in experiment [6]. The growth was 63.5% in experiment [7]; 97.9% in [8]; 106% in [9]; 78.6% in experiment [10]; 99.6% in experiment [11]; 108% in [12]. For the same compound, the growth was 79.3% in experiment [13]; 81.4% in experiment [14]; 85.9% in [15]; 119% in [16]; 100% in [17].
Consider `Cc1cc(C)c(-c2cc(O)c(-c3c(C)cc(C)cc3C)cc2O)c(C)c1`, for which the growth in [1] was 19.9%; in [2], 42.3%; in [3], 49.4%; in experiment [4], 50.7%; in experiment [5], 58.9%; in experiment [6] it was 4.25% (active). Besides, the growth in experiment [7] was 70.3%; in experiment [8], -25.7% (active); in experiment [18], 11.9%; in experiment [10], 43%; in experiment [12], 2.34% (active); in [13] it was 26.2%. The results for the growth in experiment [14], in experiment [15] and in [16] were 21.7%, 22.6% and 45.8%, respectively.
As for `CCOc1cccc2c(NC(C)CCCN(CC)CC)c(C)cnc12` (stereo not drawn), the growth in [1] is 96.6%; in [2] it was 107%; in [3], 103%; in [4] it was 106%; in experiment [5], 108%; in [6], 95.8%. The growth in [7] is 102%; in experiment [8], 110%; in [9] it was 114%; in experiment [10], 115%; in [11], 99.8%; in experiment [12], 101%. Further, the growth was 96.6% in experiment [13]; 97.7% in [14]; 93.4% in [15]; 115% in experiment [16]; 99.1% in experiment [17].
As for `O=C1CC(c2ccccc2)Cc2nc3ccc(Cl)cc3cc21` (stereo not drawn), the growth is 13% in [1]; 29.7% in [2]; 22.4% in experiment [3]; 26.4% in experiment [4]; 48.7% in experiment [5]; 47.2% in [6]. Further, the growth is 16.5% in experiment [7]; -29.1% (active) in [8]; 7.96% (active) in [9]; 75.5% in experiment [10]; 4.62% (active) in [11]; -38.6% (active) in experiment [12]. Besides, the growth was 23% in [13]; 54% in experiment [14]; 5.45% (active) in [15]; 5.28% (active) in experiment [16]; 1.73% (active) in experiment [17].
